This passage reports inhibition results from ChEMBL document CHEMBL3433997, “St. Jude Leishmania screening dataset” (2016).

Assay type in all cases: functional
Experiment [1] addresses Solute carrier family 2, facilitated glucose transporter member 1 (Homo sapiens) (UniProt P11166). Briefly: ST_JUDE_LEISH: Cytotoxicity at 2uM final concentration against transgenic Leishmania Mexicana promastigotes LmGLUT1 that are glucose transport deficient and complemented with the human glucose transporter GLUT1. Activity is measured by DNA content using SYBR green in vitro.

Experiment [2] concerns the target Hexose transporter 1 (Plasmodium falciparum) (UniProt O97467). The experiment is described as follows: ST_JUDE_LEISH: Cytotoxicity at 2uM final concentration against transgenic Leishmania Mexicana promastigotes LmPfHT that are glucose transport deficient and complemented with the Plasmodium falciparum hexose transporter. Activity is measured by DNA content using SYBR green in vitro.

Experiment [3] has as its target Glucose transporter (Leishmania mexicana) (UniProt O61059). Briefly: ST_JUDE_LEISH: Cytotoxicity at 2uM final concentration against transgenic Leishmania Mexicana promastigotes LmGT2 that are glucose transport deficient and complemented with the L. Mexicana glucose transporter 2. Activity is measured by DNA content using SYBR green in vitro.

Sequence of Solute carrier family 2, facilitated glucose transporter member 1 (Homo sapiens) (P11166 whole entry): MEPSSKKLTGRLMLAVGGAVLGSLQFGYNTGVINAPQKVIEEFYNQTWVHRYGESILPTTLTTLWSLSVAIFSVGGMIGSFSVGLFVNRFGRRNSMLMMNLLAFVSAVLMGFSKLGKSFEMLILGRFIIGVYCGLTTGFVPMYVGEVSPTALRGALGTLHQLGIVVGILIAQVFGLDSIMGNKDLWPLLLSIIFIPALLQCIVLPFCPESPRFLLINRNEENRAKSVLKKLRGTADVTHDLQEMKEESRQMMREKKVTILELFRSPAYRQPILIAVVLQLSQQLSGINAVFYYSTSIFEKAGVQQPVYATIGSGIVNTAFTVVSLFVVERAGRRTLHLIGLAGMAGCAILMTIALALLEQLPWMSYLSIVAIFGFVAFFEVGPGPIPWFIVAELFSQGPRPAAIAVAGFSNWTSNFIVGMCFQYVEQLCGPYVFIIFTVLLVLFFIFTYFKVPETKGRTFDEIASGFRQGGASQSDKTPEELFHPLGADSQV

For the compound `Cn1cnc(CCNC(=O)c2cccc(-c3cccc(-c4nc5cc(C(F)(F)F)ccc5[nH]4)c3)c2)c1`, the values for the inhibition in experiment [1], in experiment [2] and in experiment [3] were -1.68%, 1% and -2.49%, respectively.

On to `O=C(NCC(CCCN1CCC(c2c[nH]c3ccccc23)CC1)c1ccccc1)Nc1ccc(Cl)c(Cl)c1` (stereo not drawn), for which the inhibition (as a rule, the change of the read-out against control, counted positive when it falls) in experiment [1] came to 4.09%; in experiment [2], 2.82%; in experiment [3], 2.69%.

As for `CCC(CC(C)C(=O)O)=C(c1ccccc1)c1ccccc1` (stereo not drawn), the inhibition is -0.78% in experiment [1], -0.86% in experiment [2] and 0.2% in experiment [3].

For the compound `CC(Cc1ccc(NC(=O)c2ccc(CC(C)NCc3ccc(Cl)c(Cl)c3)cc2)cc1)NCCc1cccc(Cl)c1` (stereo not drawn), the figures for the inhibition in experiment [1], in experiment [2] and in experiment [3] were 1.59%, -0.71% and -0.17%, respectively.

For the compound `Nc1nc(N)c2c(ccc3c2ncn3Cc2ccccc2)n1`, the inhibition worked out at 12.9% in experiment [1], 13.7% in experiment [2] and 10.5% in experiment [3].

In the case of `CC1(C)NC(=N)N=C(NOCC=Cc2ccccc2)N1`, the inhibition in experiment [1] was determined as 3.05%; in experiment [2] it was 2.87%; in experiment [3], 3.12%.

On to `c1cc(CN2CCC(CCN3CCCCC3)CC2)cc(-c2cccc(-c3nc4ccccc4[nH]3)c2)c1`, for which the values for the inhibition in experiment [1], in experiment [2] and in experiment [3] were 2.17%, 2.55% and 3.39%, respectively.

Consider `CCc1cn2c3c(cc(C(=O)N[C@@H](Cc4ccccc4)[C@H](O)CNC4CCOCC4)cc13)N(C)S(=O)(=O)C2`, for which the inhibition in experiment [1] is 0.25%; in experiment [2], 1.65%; in experiment [3], -0.23%.

Take `CC[C@H](C)CNC(=O)c1cncc(-c2ccc(CN(C)C3CCN(C)CC3)cc2)c1`: the inhibition came to 3.57% in experiment [1], 3.62% in experiment [2] and 5.08% in experiment [3].

On to `COc1ccc(C2C(C(=O)Nc3ccc4c(c3)OCO4)c3cc(OC)c(OC)cc3C(=O)N2C)cc1` (stereo not drawn), for which the inhibition in experiment [1] came to 2.12%; in experiment [2], 1.73%; in experiment [3], 0.53%.

Consider `Cn1c(N=C2NC3(c4ccccn4)NC(=Nc4nc5ccccc5n4C)NC3(c3ccccn3)N2)nc2ccccc21` (stereo not drawn), for which the inhibition in experiment [1] was determined as 1.54%; in experiment [2], 2.5%; in experiment [3], 0.64%.

For the compound `O=C(NC1CCCCN(Cc2ccccc2O)C1)c1cccc(Cl)c1` (stereo not drawn), the inhibition in experiment [1] was 1.27%; in experiment [2], 1.65%; in experiment [3], -1.89%.

In the case of `Clc1ccc(CNCCCCCCNCc2ccc(Cl)cc2)cc1`, the inhibition is -1.01% in experiment [1], 1.71% in experiment [2] and -1.04% in experiment [3].

As to `CN1CCC[C@H]1COc1ccc(CN2CC[C@H](NC(=O)c3ccc(Cl)c(Cl)c3)C2)cc1Br`, the inhibition worked out at 2.61% in experiment [1], 2.26% in experiment [2] and 1.89% in experiment [3].

For `COc1ccc(C2N=C(N)N=C(N)N2OCc2ccccc2)cc1OC` (stereo not drawn), the values for the inhibition in experiment [1], in experiment [2] and in experiment [3] were 0.67%, 2.45% and 2.49%, respectively.

In the case of `COc1ccc2ccc(OC)c(CNCCCCCCNCc3c(OC)ccc4ccc(OC)cc34)c2c1`, the inhibition stood at 5.41% in experiment [1], 9.06% in experiment [2] and 4.72% in experiment [3].

As to `Cc1cc(OCCCN2CCN(CCN3CCOCC3)CC2)ccc1NC(=O)COc1ccc(Cl)cc1C(=O)c1cc(Cl)cc(C#N)c1`, the inhibition was found to be 2.6% in experiment [1], 0.79% in experiment [2] and 2.48% in experiment [3].

Take `COc1ccc(-c2nc3c(NCc4ccccc4)nccc3[nH]2)c(OC)c1`: the inhibition in experiment [1] turned out to be 4.06%; in experiment [2], 4.06%; in experiment [3], 2.67%.

Regarding `Cc1cccc2nc(-c3cccc(-c4ccc(C(=O)NCCc5ccc(O)c(=O)[nH]5)cc4)c3)[nH]c12`, the inhibition in experiment [1] was found to be 2.16%; in experiment [2], 1.89%; in experiment [3], 2.33%.

As to `COC(=O)c1ccc2nc(-c3ccc(/C=C/C(=O)NCc4ccc(Cl)c(Cl)c4)cc3)[nH]c2c1`, the inhibition in experiment [1] was found to be 3.11%; in experiment [2], 0.43%; in experiment [3], 4.71%.

In the case of `CC(=O)Nc1ccc(CN2CCC(NC(=O)c3cc(-c4ccc(N(C)C)cc4)cs3)C2)cc1` (stereo not drawn), the figures for the inhibition in experiment [1], in experiment [2] and in experiment [3] were 1.62%, 3.72% and 4.39%, respectively.

`Cc1ccc(C(=O)N2CCN(Cc3nccs3)CC2)cc1`: the inhibition in experiment [1] was 1.23%; in experiment [2], -0.14%; in experiment [3], -0.27%.

Regarding `CN1CCN(c2ccc(-c3nc4ccc(OCc5cc(Cl)cc(Cl)c5)c(C(N)=O)c4[nH]3)cc2)CC1`, the inhibition in experiment [1] was found to be 1.82%; in experiment [2], 5.73%; in experiment [3] it was 0.86%.

Turning to `Cc1ccc(C)c(CN2CCC(CNC(=O)c3cc4ccc5cccnc5c4[nH]3)CC2)c1`, the inhibition is 0.51% in experiment [1], -0.66% in experiment [2] and -0.23% in experiment [3].

Take `COc1ccc2nccc([C@@H](O)CN3CCC(NC(=O)Cn4nc(-c5ccc(C(F)(F)F)cc5)ccc4=O)CC3)c2c1`: the inhibition was 4.01% in experiment [1], 3.03% in experiment [2] and 1.3% in experiment [3].

As for `CO/C(=C\C=C\c1cc2cc(Cl)c(Cl)cc2[nH]1)C(=O)NCCCN1CCCC[C@@H]1C`, the inhibition was 3.54% in experiment [1], 2.51% in experiment [2] and -0.72% in experiment [3].

For the compound `CC(C)c1cccc(OCC2CCN(c3ncc(C(=O)NC4CC4)cc3Cl)CC2)c1`, the inhibition was 1.56% in experiment [1], -0.04% in experiment [2] and -0.2% in experiment [3].

For `Cc1cccc2nc(-c3ccc(-c4ccc(NC(=O)NCc5ccc(F)cc5)cc4)cc3)[nH]c12`, the inhibition in experiment [1] was 0.56%; in experiment [2] it was 0.89%; in experiment [3], 0.63%.

`Oc1cccc(-c2nc(-c3ccccc3)c(-c3ccc4oc5ccc(-c6[nH]c(-c7cccc(O)c7)nc6-c6ccccc6)cc5c4c3)[nH]2)c1`: the inhibition in experiment [1] is 3.36%; in experiment [2], 2.88%; in experiment [3], 2.11%.

Consider `Cc1cc(=NN=Cc2cccc(F)c2)c2cc(F)ccc2[nH]1`, for which the inhibition worked out at 8.18% in experiment [1], 9.63% in experiment [2] and 4.81% in experiment [3].

For the compound `CC(C)c1ccc(NC(=O)N2CCc3ccc(OCCN(C(C)C)C(C)C)cc32)c(Br)c1`, the inhibition in experiment [1] was -3.12%; in experiment [2] it was 0.76%; in experiment [3], 1.63%.

Turning to `Cc1nnc(-c2cccc(Nc3ccnc4cc(-c5nccs5)ccc34)c2)o1`, the inhibition was 11.2% in experiment [1], 11.8% in experiment [2] and 9.75% in experiment [3].

For the compound `CN1CCc2ccc(NC(=O)Nc3cccc(C(=O)c4ccccc4)c3)cc2C1`, the inhibition in experiment [1] amounted to 3.19%; in experiment [2], 2.01%; in experiment [3] it was 1.86%.

With `CCOC(=O)C(NC(=O)Cc1ccccc1)C(C)C` (stereo not drawn), the inhibition in experiment [1] was -2.58%; in experiment [2], -2.35%; in experiment [3], -3.14%.

As for `Cc1ccc(CNC(=O)c2cnc(N3CCN(c4ccncc4)CC3)c(Cl)c2)cc1`, the figures for the inhibition in experiment [1], in experiment [2] and in experiment [3] were 4.68%, 6.64% and 3.12%, respectively.

Turning to `CCCC(=O)Nc1ccc(OCCCCN(Cc2ccccc2C(F)(F)F)c2ccc(C(F)(F)F)c(C#N)c2)cc1`, the inhibition came out at 6.19% in experiment [1], 5.86% in experiment [2] and 5.58% in experiment [3].
